miR-122 inh: miR-122 sensor activation | activation, % at 12.5 µM | Huh7 psiCHECK-miR122 Renilla luciferase sensor, 48 h | 0.14% of 340,000 active;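 active = mean activation of 30% or more, with every replicate also reaching 30%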;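 note: 0% = median of neutral control wells and 100% = median of positive control wells; higher luciferase signal means stronger suppression of miR-122 activity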
An asterisk follows results filed as active. This is one part of a sample in which hits are shown more often than they occur.

SMILES	miR-122 inh
O=C(N[C@H]1CC[C@H](CCn2cc(C3(O)CCCC3)nn2)O[C@H]1CO)c1ccccc1F	42*
CCC(=O)N(C)C[C@@H]1Oc2ncc(C#C[C@@H](C)O)cc2C(=O)N([C@H](C)CO)C[C@H]1C	-2
COc1cccc(S(=O)(=O)N(C)C[C@H]2Oc3ncc(C#CCC(C)C)cc3C(=O)N([C@@H](C)CO)C[C@@H]2C)c1	-39
COCC#Cc1ccc2c(c1)O[C@@H](CN(C)C(=O)C1CCOCC1)[C@@H](C)CN([C@@H](C)CO)S2(=O)=O	2
CC(C)NC(=O)N(C)C[C@H]1Oc2cc(C3=CCCCC3)ccc2S(=O)(=O)N([C@H](C)CO)C[C@@H]1C	-25
CCOc1ccc(NS(=O)(=O)c2cc(NC(=O)C3CC3)ccc2C)cc1Br	-140
C[C@H](CO)N1C[C@H](C)[C@@H](CN(C)S(C)(=O)=O)Oc2cc(C3=CCCCC3)ccc2S1(=O)=O	-13
C[C@H](O)C#Cc1ccc2c(c1)O[C@@H](CN(C)C(=O)Cc1ccccn1)[C@@H](C)CN([C@@H](C)CO)S2(=O)=O	-7
CCCC#Cc1ccc2c(c1)O[C@H](CN(C)C(=O)c1cccnc1)[C@H](C)CN([C@H](C)CO)S2(=O)=O	11
C[C@@H]1CN([C@@H](C)CO)S(=O)(=O)c2ccc(C#C[C@@H](C)O)cc2O[C@H]1CN(C)C(=O)Cc1ccccn1	0
C[C@@H]1CN([C@H](C)CO)S(=O)(=O)c2ccc(-c3ccccc3)cc2O[C@H]1CN(C)Cc1ccccc1C(=O)O	-12
COc1cccc2c1C(=O)c1c(O)c3c(c(O)c1C2=O)C[C@@](O)(C(=O)CO)C[C@@H]3O[C@H]1C[C@H](N)[C@H](O)[C@H](C)O1	69*
COCC#Cc1cnc2c(c1)C(=O)N([C@@H](C)CO)C[C@H](C)[C@H](CN(C)S(=O)(=O)c1cccc(OC)c1)O2	8
C/C=C/c1ccc([C@@H]2[C@@H](CN(C(=O)COC)C(C)C)N(C(C)=O)[C@H]2CO)cc1	50*
COc1ccc(S(=O)(=O)Nc2ccc3c(c2)C(=O)N([C@@H](C)CO)C[C@H](C)[C@H](CN(C)C(=O)Nc2ccccc2)OCCCC[C@@H](C)O3)cc1	-120
Oc1ccc(-c2nc(-c3ccc(O)c(O)c3)cs2)cc1	30*
CCCNC(=O)N(C)C[C@H]1Oc2cc(-c3ccccc3)ccc2S(=O)(=O)N([C@H](C)CO)C[C@@H]1C	-32
O=C(c1cccnc1)N1C[C@H]2[C@@H](c3ccccc31)[C@H](CO)N2C(=O)C1CCCC1	40*
Cc1ccc(CN2CCSc3ccc(C(=O)NCc4ccco4)cc32)cc1	-100
COc1cccc(-c2cnc3c(c2)C(=O)N([C@H](C)CO)C[C@H](C)[C@@H](CN(C)C(=O)Nc2ccccc2F)O3)c1	7
Cc1ccc(C(=O)N/N=C\c2ccc[nH]2)cc1[N+](=O)[O-]	69*
COc1ccccc1-c1ccc2c(c1)O[C@H](CN(C)C(=O)Nc1ccccc1)[C@@H](C)CN([C@@H](C)CO)S2(=O)=O	-32
COc1ccc(C#Cc2cnc3c(c2)C(=O)N([C@H](C)CO)C[C@@H](C)[C@@H](CN(C)CC2CCCC2)O3)cc1	8
C[C@@H]1CN([C@H](C)CO)S(=O)(=O)c2ccc(C#Cc3cccnc3)cc2O[C@@H]1CN(C)C(=O)C1CC1	13
CC(=O)N(C)C[C@H]1Oc2cc(C#Cc3ccc(F)cc3)ccc2S(=O)(=O)N([C@H](C)CO)C[C@H]1C	37*
SMILES	miR-122 inh
C[C@H]1CN([C@@H](C)CO)S(=O)(=O)c2ccc(-c3ccc(C(=O)N(C)C)cc3)cc2O[C@H]1CN(C)C(=O)C1CCC1	43*
C[C@@H]1CN([C@@H](C)CO)S(=O)(=O)c2ccc(/C=C/c3ccccc3)cc2O[C@H]1CN(C)C(=O)Nc1cccc(F)c1	-9
Cc1noc(C)c1S(=O)(=O)N(C)C[C@@H]1Oc2c(NC(=O)c3cnccn3)cccc2C(=O)N([C@@H](C)CO)C[C@@H]1C	-166
C[C@H]1CN([C@@H](C)CO)S(=O)(=O)c2ccc(-c3ccc(C(=O)N(C)C)cc3)cc2O[C@H]1CN(C)C(=O)C1CCOCC1	7
CC(C)C#Cc1ccc2c(c1)O[C@H](CN(C)C(=O)c1ccccc1)[C@H](C)CN([C@H](C)CO)S2(=O)=O	12
C[C@H]1CN([C@@H](C)CO)C(=O)c2cc(/C=C/c3ccccc3)cnc2O[C@@H]1CN(C)C(=O)c1cccc(F)c1	-18
CCN(CC)CCOc1cccc(C(C)C)c1	36*
C[C@H](O)C#Cc1ccc2c(c1)O[C@@H](CN(C)Cc1cccnc1)[C@H](C)CN([C@@H](C)CO)S2(=O)=O	7
C[C@@H]1CN([C@H](C)CO)S(=O)(=O)c2ccc(C3=CCCC3)cc2O[C@@H]1CN(C)C(=O)Cc1ccncc1	33*
COc1ccc(C(=O)N[C@H](C(=O)Nc2nc3ccccc3[nH]2)C(C)C)cc1	-117
CC(C)NC(=O)Nc1ccc2c(c1)CC(=O)N([C@H](C)CO)C[C@H](C)[C@H](CN(C)Cc1ccc(C(=O)Nc3ccccc3N)cc1)O2	-114
C[C@H]1CN([C@@H](C)CO)C(=O)c2cc(-c3ccccc3F)cnc2O[C@H]1CN(C)Cc1ccccc1F	2
COc1cccc(NS(=O)(=O)c2ccc(Br)s2)c1	-218
Cc1ccccc1-c1ccc2c(c1)O[C@H](CN(C)C(=O)Nc1ccccc1)[C@@H](C)CN([C@H](C)CO)S2(=O)=O	-7
CCC(=O)N(C)C[C@H]1Oc2cc(C#Cc3ccccc3)ccc2S(=O)(=O)N([C@H](C)CO)C[C@H]1C	56*
O=C(Nc1ccc(S(=O)(=O)NCC2CCCO2)cc1)c1cccc(F)c1 (configuration not stated)	-91
CCCNC(=O)C[C@H]1CC[C@H]2[C@H](COc3ccc(NC(=O)Cc4cccs4)cc3C(=O)N2C)O1	-167
C[C@H](CO)N1C[C@H](C)[C@@H](CN(C)Cc2ccccc2)Oc2cc(-c3cncnc3)ccc2S1(=O)=O	-1
CC(C)CC#Cc1cnc2c(c1)C(=O)N([C@H](C)CO)C[C@@H](C)[C@H](CN(C)CC1CCOCC1)O2	-3
C[C@H]1CN([C@@H](C)CO)C(=O)c2cc(/C=C/c3ccccc3)cnc2O[C@H]1CN(C)C(=O)Cc1ccccn1	1
C[C@@H]1CN([C@@H](C)CO)C(=O)c2cc(C#CC3CCCCC3)cnc2O[C@H]1CN(C)S(=O)(=O)c1cccc(F)c1	45*
C[C@H](CO)N1C[C@H](C)[C@H](CN(C)C)Oc2cc(-c3ccc(C(=O)N(C)C)cc3)ccc2S1(=O)=O	2
COc1ccc(C#Cc2ccc3c(c2)O[C@@H](CN(C)C)[C@H](C)CN([C@@H](C)CO)S3(=O)=O)cc1	6
CCC(=O)N(C)C[C@H]1Oc2ncc(C#CCC3CCCC3)cc2C(=O)N([C@@H](C)CO)C[C@@H]1C	7
C[C@@H]1CN([C@@H](C)CO)S(=O)(=O)c2ccc(-c3cncnc3)cc2O[C@@H]1CN(C)C(=O)Cc1cccnc1	-10
SMILES	miR-122 inh
C[C@H]1CN([C@@H](C)CO)C(=O)c2cc(C#CCc3ccccc3)cnc2O[C@@H]1CN(C)C(=O)C1CCCCC1	-1
C[C@@H]1CN([C@@H](C)CO)C(=O)c2cc(C#Cc3ccccc3)cnc2O[C@@H]1CN(C)C(=O)c1ccccn1	2
FC(F)(F)c1cnc(N2CCCN(C(=S)Nc3ccccc3)CC2)c(Cl)c1	37*
Cc1ccc(-c2ccc3c(c2)O[C@H](CN(C)C(=O)CC2CC2)[C@H](C)CN([C@H](C)CO)S3(=O)=O)cc1	40*
C[C@H]1CN([C@@H](C)CO)C(=O)c2cc(/C=C/c3ccccc3)cnc2O[C@H]1CN(C)Cc1ccccc1F	10
COc1cccc(-c2cnc3c(c2)C(=O)N([C@@H](C)CO)C[C@@H](C)[C@@H](CN(C)C(=O)Nc2ccccc2F)O3)c1	1
COc1ccccc1-c1cnc2c(c1)C(=O)N([C@H](C)CO)C[C@@H](C)[C@H](CN(C)C(=O)CN(C)C)O2	-3
C[C@H](CO)N1C[C@H](C)[C@@H](CN(C)CC2CCOCC2)Oc2ncc(-c3ccc(F)cc3)cc2C1=O	2
C[C@H](CO)N1C[C@H](C)[C@@H](CN(C)CC2CCOCC2)Oc2ncc(C#CCc3ccccc3)cc2C1=O	-6
C[C@@H]1CN([C@@H](C)CO)S(=O)(=O)c2ccc(-c3cncnc3)cc2O[C@H]1CN(C)C(=O)Cc1cccnc1	-1
Oc1ccc2ccccc2c1/C=N/Nc1nnc(-c2ncc[nH]2)c2ccccc12	61*

High-throughput results from PubChem BioAssay.
